# In the library only some 7.8% were active in any assay of this set; here they are far more common.
# Cav3 T inh: blocks human Cav3.2 T-type calcium channel; O95180; Cav3.2-expressing cells, Fluo-4 calcium fluorescence FDSS; active compounds read low; B-score at 10 µM; 4% of 100,000 active;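 active = single-dose well whose peak fluorescence ratio is a statistical outlier from its plate by either plate-standardised score or position-corrected B-score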
# sEH inh: soluble epoxide hydrolase (human) inhibition | P34913 | recombinant human sEH enzymatic activity assay | inhibition, % at 2 µM | 0.34% of 91,000 active | AID 707; in the data active = inhibition above about 80%
# PostGolgi ctrl: yeast control strain growth, post-Golgi counter-screen; efflux-deficient yeast background strain, growth absorbance A615, 16 h; inhibition, % at 10 µM; 5% of 98,000 active; AID 738
# PostGolgi yeast: growth inhibition of a yeast mutant, post-Golgi transport screen | post-Golgi transport phenotypic cell assay | inhibition, % at 10 µM | 0.9% of 98,000 active | AID 739;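 note: yeast cells grown in 1536-well plates; yeast grown about 18 h at 30C before absorbance read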
# sEH activator: soluble epoxide hydrolase (human) activation | activation, % at 2 µM | 0.04% of 91,000 active | purified human sEH enzymatic activity, activator screen; in the data active = activation above about 37%
# * hit, by the source's call; nt = not tested or not shown. Cut-off read from the data, not from the text of the source, unless noted: active = inhibition above about 30%; inactive = the rest.
SMILES,Cav3 T inh,sEH inh,PostGolgi ctrl,PostGolgi yeast,sEH activator
O=c1cc(CSc2nc3ccccc3[nH]2)c2ccccc2[nH]1,1.1,15,7,-6,-14
CN(C)C(=O)COC(=O)/C=C/c1ccccc1[N+](=O)[O-],-0.0078,-16,8,-3,15
CCCN(CCC)c1nc(N)nc(-c2cc(Cl)ccc2OC)n1,-1.2,7,56*,9,-5
CCCCOc1ccc(CNC(=O)NS(=O)(=O)c2ccc(OCC(C)C)cc2)cc1,-5.3*,-1,7,-8,-1
COc1cc(OC)nc(NC(=O)NS(=O)(=O)c2ccc(OC(F)(F)F)cc2)n1,0.36,-8,25,3,8
Cc1cccc(CC(Cc2nc3ccccc3[nH]2)c2nc3ccccc3[nH]2)c1 (stereo not given),-7.1*,3,26,-8,-1
O=C1CCCC2=C1C(c1ccco1)Nc1ccc(C(=O)c3ccccc3)cc1N2 (stereo not given),-3.6*,nt,4,-5,nt
O=C(NCCc1ccccc1)C1CCN(S(=O)(=O)N2CCCC2)CC1,0.44,nt,-4,33*,nt
CCOC(=O)C(NC(C)=O)(Nc1ccc(S(=O)(=O)Nc2cc(C)nc(C)n2)cc1)C(F)(F)F (stereo not given),0.32,3,2,-10,0
C=CCNc1nc(-c2cccc(OC)c2O)nc2ccccc12,nt,nt,17,-3,nt
Cn1nc(-c2ccc(C(=O)Nc3cccc(Cl)c3)cc2)c2ccccc2c1=O,0.44,18,0,6,-20
Cn1cc(SCC(=O)Nc2ccc3c(c2)OCCO3)c2ccccc21,-0.85,20,3,1,-18
COc1ccc(C2=Nn3c(nnc3-c3ccco3)SC2)cc1,0.75,4,45*,21,-5
COc1ccc(CCNc2oc(Cc3ccccc3)nc2C#N)cc1OC,-1.5,2,8,-24,-2
CCCCN(CCCC)S(=O)(=O)c1ccc(C(=O)Nc2nnc(COC)o2)cc1,-0.71,22,-3,1,-21
CC1CCC(C(C)C)C(OC(=O)CSc2nnc(N)s2)C1 (stereo not given),-4.8*,5,32*,4,-3
O=C1C2C3C=CC(C3)C2C(=O)N1c1ncn[nH]1 (stereo not given),0.63,-13,35*,9,14
Cc1[nH]nc2c1/C(=N\O)CC(C)(C)C2,-0.37,7,39*,-2,-6
O=C(c1ccc(C(=O)N2CCCc3ccccc32)s1)N1CCCc2ccccc21,-7.8*,6,100*,105*,-3
Cc1c(CCOC(=O)C23CC4CC(CC(C)(C4)C2)C3)sc[n+]1Cc1ccccc1,1.4,1,34*,-3,1
CC(C)Oc1ccc(C(=O)N2CCCc3ccccc32)cc1,-3.3,-2,31*,-5,1
O=[N+]([O-])/C=C/c1c(OCc2ccccc2)ccc2ccccc12,-1.5,-6,99*,105*,4
CCCC1C2CN(C(C)C)CC=C2C(C#N)=C(N)C1(C#N)C#N (stereo not given),nt,5,11,-1,-4
Cc1ccc(NC(=O)C(Cc2ccccc2)N2C(=O)C3C4CCC(C4)C3C2=O)cc1Cl (stereo not given),-5.8*,-19,20,9,20
C/C=C/C(=O)N1CC2(CC(c3cccc(NC(=O)COc4ccc(Cl)cc4)c3)=NO2)C[C@@H]1C(N)=O (stereo not given in full),0.22,nt,nt,nt,nt
SMILES,Cav3 T inh,sEH inh,PostGolgi ctrl,PostGolgi yeast,sEH activator
CCS(=O)(=O)N1CCN(c2ccc([N+](=O)[O-])c(N3CCOCC3)c2)CC1,1.3,nt,nt,nt,nt
c1ccc(Cc2nnc3sc(-c4ccccn4)nn23)cc1,-0.092,0,-1,4,4
COc1ccc(Cl)cc1NC(=O)CN(C)C(C)C(=O)NCC1CCCCC1 (stereo not given),-1,38,20,1,-36
Cc1nc(C(=O)NC2CCCCC2)sc1C1(C)CC(c2cccnc2)=NO1 (stereo not given),-1.1,nt,nt,nt,nt
CN(C)C(=O)N1CCC(C(=O)NCc2ccccc2)CC1,0.012,nt,38*,-8,nt
Cc1ccc(S(=O)(=O)N2CCN(C(=O)N3CCOCC3)C2C(C)C)cc1 (stereo not given),-0.42,0,35*,4,0
CNS(=O)(=O)c1cnccc1N1CCN(c2cccc(C(F)(F)F)c2)CC1,0.067,1,28,13,0
Cc1sc2nc(C3CC3)nc(NCCNS(C)(=O)=O)c2c1C,0.6,-1,-7,2,0
O=C1c2ccccc2C(Nc2ccc3c(c2)OCO3)N1Cc1ccco1 (stereo not given),-2.5,13,3,-6,-13
N/C(=N\OC(=O)C(c1ccccc1)c1ccccc1)c1ccccn1,0.53,12,nt,nt,-11
CC(=O)C1=C(c2ccccc2)NC(=O)NC1c1ccccc1OCC(=O)NCc1ccccc1 (stereo not given),-1.2,-2,1,4,1
COC(=O)c1cn(NC(=O)c2cccc(OC)c2)c(=O)c2ccccc12,-0.0038,8,-1,2,-5
Cc1ccc(-c2noc(CCC(=O)N3CCCc4ccccc43)n2)cc1,-1.7,8,24,-5,-5
COc1ccc(-n2nnnc2-c2cnc3cc4c(cc3c2C)OCO4)cc1,-0.41,-3,1,-7,6
N#Cc1c(NCCN)nc(NCc2ccccc2)c2c1CCN(Cc1ccccc1)C2,-1.2,nt,nt,nt,nt
CN(C(=S)Nc1ccc(F)cc1)C1(c2ccccc2Cl)CCCCC1=O (stereo not given),-1.9,-2,36*,9,0
CCc1nc2oc3ccccc3c(=O)c2c(=O)n1-c1ccccc1,0.032,2,30*,-6,-1
COc1ccc(C(=O)Nc2ccc(Cl)c(Cl)c2)c(OC)n1,-0.59,4,6,0,-4
COc1ccc(-c2cc(-c3ccc(OC)cc3)[nH]n2)cc1,-0.39,8,33*,20,-8
Nc1cc(-c2cccc(F)c2)nn1S(=O)(=O)c1cccc2nsnc12,-5.2*,nt,0,16,nt
COc1cccc(-c2cc(C(=O)N3CCCc4ccccc43)no2)c1,-1.2,-5,35*,1,3
CCN1CCN(Cc2ccc(NC(=O)Nc3cccs3)cc2)CC1,0.6,19,5,-5,-19
N#CC1(Cc2ccc(Cl)cc2)c2ccccc2C=CN1C(=O)c1ccccc1 (stereo not given),-3.2*,-4,23,4,3
O=C(Cc1ccc(S(=O)(=O)N2CCCC2)s1)Nc1nc2c(s1)CCCC2,-3.8*,21,11,-2,-22
O=C(/C(=C/c1ccc(Cl)cc1)c1nc2ccccc2[nH]1)c1ccccc1,0.92,1,102*,62*,2
c1ccc(OCCn2c(-c3ccco3)nc3ccccc32)cc1,-3,0,14,2,0
CCn1cc(C(=O)Nc2nnc(C)s2)c(=O)c2cc(F)c(N3CCN(C(=O)c4ccco4)CC3)cc21,nt,-5,nt,nt,6
O=C(Cc1ccc(F)cc1)Nc1c2c(nn1-c1cccc(Cl)c1)CS(=O)C2 (stereo not given),0.71,0,10,-2,2
COc1cc(NC(=O)C2COc3ccccc3O2)c(OC)cc1Cl (stereo not given),-4.5*,-11,17,1,11
CC(O)[C@@H](C(=O)N1CCNCC1)n1cc(CCCCN)nn1 (stereo not given in full),0.064,nt,nt,nt,nt
